Experimental data published in the supplement of paper PMC7261846.
Counter-ions that a name gives are not always drawn. ± gives the uncertainty stated by the source.

Tested on: Candida albicans SNY425 biofilm
Assay: biofilm OD600 with compound plus antifungal (OD600 (absorbance)); higher = more biofilm remaining
[1] = assay detail: disruption of 24-h mature biofilm (compound + antifungal for a second 24 h)
[2] = assay detail: sustained inhibition (compound + antifungal during 90-min adherence and 24-h growth)

Row | SMILES | biofilm OD600 [1] | biofilm OD600 [2]
1 | O=C(O)CNC(=O)C(CS)Cc1ccccc1 (racemic) [DL-Thiorphan] + C[C@@H]1[C@H](O)[C@@H](C)/C=C/C=C/C=C/C=C/C=C/C=C/C=C/[C@H](O[C@@H]2O[C@H](C)[C@@H](O)[C@H](N)[C@@H]2O)C[C@@H]2O[C@](O)(C[C@@H](O)C[C@@H](O)[C@H](O)CC[C@@H](O)C[C@@H](O)CC(=O)O[C@H]1C)C[C@H](O)[C@H]2C(=O)O [amphotericin B] (first compound 12.5 µM) | 0.264 ± 0.0083 | 0.164 ± 0.012
2 | CC(C)C[C@H](NP(=O)(O)O[C@@H]1O[C@@H](C)[C@H](O)[C@@H](O)[C@H]1O)C(=O)N[C@@H](Cc1c[nH]c2ccccc12)C(=O)O [Phosphoramidon] + OC(Cn1cncn1)(Cn1cncn1)c1ccc(F)cc1F [fluconazole] (first compound 12.5 µM) | 0.255 ± 0.0097 | 0.156 ± 0.0037
3 | CCOC(=O)[C@H](CCc1ccccc1)N[C@@H](C)C(=O)N1CCC[C@H]1C(=O)O [Enalapril] + C[C@@H]1[C@H](O)[C@@H](C)/C=C/C=C/C=C/C=C/C=C/C=C/C=C/[C@H](O[C@@H]2O[C@H](C)[C@@H](O)[C@H](N)[C@@H]2O)C[C@@H]2O[C@](O)(C[C@@H](O)C[C@@H](O)[C@H](O)CC[C@@H](O)C[C@@H](O)CC(=O)O[C@H]1C)C[C@H](O)[C@H]2C(=O)O [amphotericin B] (first compound 12.5 µM) | 0.279 ± 0.0057 | 0.197 ± 0.023
4 | CC(C)CC(=O)N[C@H](C(=O)N[C@H](C(=O)N[C@@H](CC(C)C)[C@@H](O)CC(=O)N[C@@H](C)C(=O)N[C@@H](CC(C)C)[C@@H](O)CC(=O)O)C(C)C)C(C)C [Pepstatin A] + OC(Cn1cncn1)(Cn1cncn1)c1ccc(F)cc1F [fluconazole] (first compound 12.5 µM) | 0.255 ± 0.007 | 0.144 ± 0.0099
5 | O=c1oc(Cl)c(Cl)c2ccccc12 [3,4-Dichloroisocoumarin] + C[C@@H]1[C@H](O)[C@@H](C)/C=C/C=C/C=C/C=C/C=C/C=C/C=C/[C@H](O[C@@H]2O[C@H](C)[C@@H](O)[C@H](N)[C@@H]2O)C[C@@H]2O[C@](O)(C[C@@H](O)C[C@@H](O)[C@H](O)CC[C@@H](O)C[C@@H](O)CC(=O)O[C@H]1C)C[C@H](O)[C@H]2C(=O)O [amphotericin B] (first compound 12.5 µM) | 0.252 ± 0.013 | 0.196 ± 0.0087
6 | CC(C)C[C@H](NC(=O)[C@H]1O[C@@H]1C(=O)O)C(=O)NCCCCN=C(N)N + CC[C@H](C)C[C@H](C)CCCCCCCCC(=O)N[C@H]1C[C@@H](O)[C@@H](NCCN)NC(=O)[C@@H]2[C@@H](O)CCN2C(=O)[C@H]([C@H](O)CCN)NC(=O)[C@H]([C@H](O)[C@@H](O)c2ccc(O)cc2)NC(=O)[C@@H]2C[C@@H](O)CN2C(=O)[C@H]([C@@H](C)O)NC1=O [caspofungin] (first compound 12.5 µM) | 0.261 ± 0.01 | 0.18 ± 0.008
7 | CC[C@H](C)[C@H](N)C(=O)N1CCSC1 [P32/98 hemifumarate salt] + C[C@@H]1[C@H](O)[C@@H](C)/C=C/C=C/C=C/C=C/C=C/C=C/C=C/[C@H](O[C@@H]2O[C@H](C)[C@@H](O)[C@H](N)[C@@H]2O)C[C@@H]2O[C@](O)(C[C@@H](O)C[C@@H](O)[C@H](O)CC[C@@H](O)C[C@@H](O)CC(=O)O[C@H]1C)C[C@H](O)[C@H]2C(=O)O [amphotericin B] (first compound 12.5 µM) | 0.259 ± 0.014 | 0.181 ± 0.0051
8 | CC[C@H](C)[C@H](N)C(=O)N1CCSC1 [P32/98 hemifumarate salt] + CC[C@H](C)C[C@H](C)CCCCCCCCC(=O)N[C@H]1C[C@@H](O)[C@@H](NCCN)NC(=O)[C@@H]2[C@@H](O)CCN2C(=O)[C@H]([C@H](O)CCN)NC(=O)[C@H]([C@H](O)[C@@H](O)c2ccc(O)cc2)NC(=O)[C@@H]2C[C@@H](O)CN2C(=O)[C@H]([C@@H](C)O)NC1=O [caspofungin] (first compound 12.5 µM) | 0.254 ± 0.0085 | 0.171 ± 0.0047
9 | O=C(O[C@@H]1Cc2c(O)cc(O)cc2O[C@@H]1c1cc(O)c(O)c(O)c1)c1cc(O)c(O)c(O)c1 [Epigallocatechin gallate] + C[C@@H]1[C@H](O)[C@@H](C)/C=C/C=C/C=C/C=C/C=C/C=C/C=C/[C@H](O[C@@H]2O[C@H](C)[C@@H](O)[C@H](N)[C@@H]2O)C[C@@H]2O[C@](O)(C[C@@H](O)C[C@@H](O)[C@H](O)CC[C@@H](O)C[C@@H](O)CC(=O)O[C@H]1C)C[C@H](O)[C@H]2C(=O)O [amphotericin B] (first compound 12.5 µM) | 0.27 ± 0.017 | 0.231 ± 0.014
10 | CCN1C(=O)C=CC1=O [N-Ethylmaleimide] + C[C@@H]1[C@H](O)[C@@H](C)/C=C/C=C/C=C/C=C/C=C/C=C/C=C/[C@H](O[C@@H]2O[C@H](C)[C@@H](O)[C@H](N)[C@@H]2O)C[C@@H]2O[C@](O)(C[C@@H](O)C[C@@H](O)[C@H](O)CC[C@@H](O)C[C@@H](O)CC(=O)O[C@H]1C)C[C@H](O)[C@H]2C(=O)O [amphotericin B] (first compound 4 µM) | 0.304 ± 0.0086 | 0.189 ± 0.0049
11 | O=c1oc(Cl)c(Cl)c2ccccc12 [3,4-Dichloroisocoumarin] + CC[C@H](C)C[C@H](C)CCCCCCCCC(=O)N[C@H]1C[C@@H](O)[C@@H](NCCN)NC(=O)[C@@H]2[C@@H](O)CCN2C(=O)[C@H]([C@H](O)CCN)NC(=O)[C@H]([C@H](O)[C@@H](O)c2ccc(O)cc2)NC(=O)[C@@H]2C[C@@H](O)CN2C(=O)[C@H]([C@@H](C)O)NC1=O [caspofungin] (first compound 12.5 µM) | 0.246 ± 0.014 | 0.21 ± 0.014
12 | NC(N)=NCCC[C@H](NC(=O)[C@@H]1CCCN1C(=O)[C@H](N)Cc1ccccc1)C(=O)CCl + OC(Cn1cncn1)(Cn1cncn1)c1ccc(F)cc1F [fluconazole] (first compound 12.5 µM) | 0.269 ± 0.0072 | 0.159 ± 0.011
13 | CC(C)CC(=O)N[C@H](C(=O)N[C@H](C(=O)N[C@@H](CC(C)C)[C@@H](O)CC(=O)N[C@@H](C)C(=O)N[C@@H](CC(C)C)[C@@H](O)CC(=O)O)C(C)C)C(C)C [Pepstatin A] + CC[C@H](C)C[C@H](C)CCCCCCCCC(=O)N[C@H]1C[C@@H](O)[C@@H](NCCN)NC(=O)[C@@H]2[C@@H](O)CCN2C(=O)[C@H]([C@H](O)CCN)NC(=O)[C@H]([C@H](O)[C@@H](O)c2ccc(O)cc2)NC(=O)[C@@H]2C[C@@H](O)CN2C(=O)[C@H]([C@@H](C)O)NC1=O [caspofungin] (first compound 12.5 µM) | 0.264 ± 0.01 | 0.18 ± 0.013
14 | CSCCC(C=O)NC(=O)C(CC(C)C)NC(=O)[C@H](CC(C)C)NC(C)=O (stereo partly drawn) [Calpain Inhibitor II (ALLM)] + C[C@@H]1[C@H](O)[C@@H](C)/C=C/C=C/C=C/C=C/C=C/C=C/C=C/[C@H](O[C@@H]2O[C@H](C)[C@@H](O)[C@H](N)[C@@H]2O)C[C@@H]2O[C@](O)(C[C@@H](O)C[C@@H](O)[C@H](O)CC[C@@H](O)C[C@@H](O)CC(=O)O[C@H]1C)C[C@H](O)[C@H]2C(=O)O [amphotericin B] (first compound 12.5 µM) | 0.247 ± 0.0052 | 0.193 ± 0.0094
15 | C[C@H](NC(=O)[C@@H]1CCCN1C(=O)[C@@H]1CCCN1C(=O)[C@@H](O)[C@H](N)Cc1ccccc1)C(N)=O [Apstatin] + OC(Cn1cncn1)(Cn1cncn1)c1ccc(F)cc1F [fluconazole] (first compound 12.5 µM) | 0.287 ± 0.01 | 0.118 ± 0.0072
16 | O=C1Nc2ccc([N+](=O)[O-])cc2C1=O [5-Nitroisatin] + C[C@@H]1[C@H](O)[C@@H](C)/C=C/C=C/C=C/C=C/C=C/C=C/C=C/[C@H](O[C@@H]2O[C@H](C)[C@@H](O)[C@H](N)[C@@H]2O)C[C@@H]2O[C@](O)(C[C@@H](O)C[C@@H](O)[C@H](O)CC[C@@H](O)C[C@@H](O)CC(=O)O[C@H]1C)C[C@H](O)[C@H]2C(=O)O [amphotericin B] (first compound 12.5 µM) | 0.256 ± 0.005 | 0.159 ± 0.013
17 | CCN1C(=O)C=CC1=O [N-Ethylmaleimide] + CC[C@H](C)C[C@H](C)CCCCCCCCC(=O)N[C@H]1C[C@@H](O)[C@@H](NCCN)NC(=O)[C@@H]2[C@@H](O)CCN2C(=O)[C@H]([C@H](O)CCN)NC(=O)[C@H]([C@H](O)[C@@H](O)c2ccc(O)cc2)NC(=O)[C@@H]2C[C@@H](O)CN2C(=O)[C@H]([C@@H](C)O)NC1=O [caspofungin] (first compound 4 µM) | 0.281 ± 0.013 | 0.17 ± 0.0037
18 | COC(=O)N[C@H](C(=O)N[C@@H](Cc1ccccc1)[C@@H](O)CN(Cc1ccc(-c2ccccn2)cc1)NC(=O)[C@@H](NC(=O)OC)C(C)(C)C)C(C)(C)C [atazanavir] + C[C@@H]1[C@H](O)[C@@H](C)/C=C/C=C/C=C/C=C/C=C/C=C/C=C/[C@H](O[C@@H]2O[C@H](C)[C@@H](O)[C@H](N)[C@@H]2O)C[C@@H]2O[C@](O)(C[C@@H](O)C[C@@H](O)[C@H](O)CC[C@@H](O)C[C@@H](O)CC(=O)O[C@H]1C)C[C@H](O)[C@H]2C(=O)O [amphotericin B] (first compound 12.5 µM) | 0.286 ± 0.013 | 0.213 ± 0.0068
19 | Cc1c(O)cccc1C(=O)N[C@@H](CSc1ccccc1)[C@H](O)CN1C[C@H]2CCCC[C@H]2C[C@H]1C(=O)NC(C)(C)C [nelfinavir] + OC(Cn1cncn1)(Cn1cncn1)c1ccc(F)cc1F [fluconazole] (first compound 12.5 µM) | 0.255 ± 0.0099 | 0.121 ± 0.018
